According to PubChem BioAssay (NCATS):

Experiment: High-throughput drug toxicity screening in the BPDCN cell line Gen2.2 (AID 1224824);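 note: cells exposed to compounds for 48 h before reading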
Settings: Gen2.2 BPDCN cells; at 45.8 µM (top of the series) unless noted
Summary of the method: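 CellTiter-Glo luminescence read after 48 h compound exposure at 37 C defines viability; percent activity set with DMSO as 100% and bortezomib (9.2 uM final) as 0%. 500 exponentially growing cells per well, RPMI plus 10% FBS.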

Row | Structure (SMILES) | cell viability, % of control (lower = more cytotoxic)
1 | CC(C)c1onc(-c2c(Cl)cccc2Cl)c1COc1ccc(C=Cc2cccc(C(=O)O)c2)c(Cl)c1 | 76.8%
2 | O=C1NC(=O)C(=Cc2ccc(-c3ccc(F)cc3O)o2)S1 | 31.9%
3 | COc1cc2nccc(Oc3ccc(NC(=O)Nc4ccc(F)cc4F)c(F)c3)c2cc1OC | 205%
4 | C#C[C@]1(O)CC[C@H]2[C@H]3CCc4cc(OC)ccc4[C@H]3CC[C@@]21C | 211%
5 | CCC(=O)OCC(=O)[C@@]1(OC(=O)CC)[C@@H](C)C[C@@H]2[C@H]3CCC4=CC(=O)C=C[C@]4(C)[C@@]3(F)[C@@H](O)C[C@@]21C | 17.4%
6 | CNC(=O)c1cc(COc2nnc(Nc3ccc(Cl)cc3)c3ccoc23)ccn1 | 159%
7 | CC(C)(C)c1nc(-c2cccc(NS(=O)(=O)c3c(F)cccc3F)c2F)c(-c2ccnc(N)n2)s1 | 25.6%
8 | CC(C)C[C@@H](C(=O)N[C@H](C(=O)OC1CCCC1)c1ccccc1)[C@H](O)C(=O)NO | 6.81%
9 | COC1CCC(C(=O)c2ccc3nc4c(cc3c2)CCCO4)CC1 (stereo not drawn) | 98%
10 | CC(C)(O)CC(=O)NCCn1ccc2ncnc(Nc3ccc(Oc4cccc(C(F)(F)F)c4)c(Cl)c3)c21 | 75.3%
11 | CC[C@H](NC(=O)[C@H](C)NC)C(=O)N1C[C@@H](O)C[C@H]1Cc1c(-c2[nH]c3cc(F)ccc3c2C[C@H]2C[C@H](O)CN2C(=O)[C@H](CC)NC(=O)[C@H](C)NC)[nH]c2cc(F)ccc12 | 19.2%
12 | C[C@H]1COC2=C1C(=O)C(=O)c1c2ccc2c1CCCC2(C)C | 23.4%
13 | Cn1cnc(-c2cc3nccc(Oc4ccc(NC(=S)NC(=O)Cc5ccccc5)cc4F)c3s2)c1 | 131%
